Potency and affinity values are given separately.

In ChEMBL document CHEMBL4513141, “CO-ADD screening of NIH (USA) - Clinical Collection” (2021) one finds Inhibition data, which are given here for 47 molecules.

Assay [1] concerns Klebsiella pneumoniae. The note with it: Concentration 20 uM; ASSAY_TEST Inhibition of Bacterial Growth; detection method Absorption (OD600); MEDIA CAMHB; plate type 384well; NBS; CORNING #3640; time 18 hr.
In assay [2] the test system is Candida albicans. The settings on record: 20 µM.
For assay [3], the system named is Cryptococcus neoformans. The settings on record: Concentration 20 uM; ASSAY_TEST Inhibition of Fungal Growth; detection method Resazurin; Absorption (OD600-OD570); plate type 384well; NBS; CORNING #3640. (Resazurin is reduced to fluorescent resorufin, in cell work by metabolically active cells.)

In general, Inhibition refers to the drop in the measured response relative to a control, in per cent. `CN1C(=O)CN=C(c2ccccc2)c2cc([N+](=O)[O-])ccc21` [NIMETAZEPAM]: the Inhibition in assay [1] was 13.4%; in assay [2], 0.89%; in assay [3] it was -7.7%.
The corresponding values for `CC(C)CC(N(C)C)C1(c2ccc(Cl)cc2)CCC1` (stereo not given) [SIBUTRAMINE] are 10.19%, 2.06% and 1.52%.
For the molecule `CNC1=Nc2ccc(Cl)cc2C(c2ccccc2)=[N+]([O-])C1` [CHLORDIAZEPOXIDE], the Inhibition is 19.46% in assay [1], 2.53% in assay [2] and -9.21% in assay [3].
For the molecule `Cc1ccc(-c2nc3ccc(C)cn3c2CC(=O)N(C)C)cc1.Cc1ccc(-c2nc3ccc(C)cn3c2CC(=O)N(C)C)cc1.O=C(O)C(O)C(O)C(=O)O` [ZOLPIDEM TARTRATE], the figures for the Inhibition in assay [1], in assay [2] and in assay [3] were 6.38%, 4.32% and -1.23%, respectively.
Turning to `NCCc1ccccn1`, the Inhibition was 3.21% in assay [1], 3.53% in assay [2] and -5.04% in assay [3].
As to `Cl.O.Oc1cc2c(cc1O)[C@H]1c3ccccc3CN[C@@H]1CC2`, the Inhibition was 11.23% in assay [1], 1.34% in assay [2] and -4.18% in assay [3].
Take `Cc1c(O)c(=O)ccn1C` [DEFERIPRONE]: the Inhibition in assay [1] was 3.55%; in assay [2] it was 4.97%; in assay [3], -5.92%.
The corresponding values for `CN1C(=O)COc2c(C(=O)NC3CN4CCC3CC4)cc(Cl)cc21.Cl` (stereo not given) are 10.75%, 2.68% and -3.23%.
The corresponding values for `Cl.c1ccc2c(CC3=NCCN3)cccc2c1` [NAPHAZOLINE HYDROCHLORIDE] are 13.63%, 3.38% and -4.12%.
The corresponding values for `O=C(O)C(Cl)Cl` [DICHLOROACETIC ACID] are 10.68%, 2.59% and -3.9%.
As to `C#C[C@]1(OC(C)=O)CC[C@H]2[C@@H]3CCC4=CC(=O)CC[C@@H]4[C@H]3CC[C@@]21C` [NORETHINDRONE ACETATE], the figures for the Inhibition in assay [1], in assay [2] and in assay [3] were -0.71%, 6.32% and -4.57%, respectively.
Consider `CC(C)N(CCC(C(N)=O)(c1ccccc1)c1ccccn1)C(C)C.O=P(O)(O)O` (stereo not given) [DISOPYRAMIDE PHOSPHATE], for which the Inhibition in assay [1] was 5.68%; in assay [2] it was 3.35%; in assay [3], 0.14%.
Turning to `CC(C)NCC(O)COc1cccc2[nH]ccc12` (stereo not given) [PINDOLOL], the results for the Inhibition in assay [1], in assay [2] and in assay [3] were 17.1%, 3.5% and -9.82%, respectively.
The corresponding values for `CNCC(O)c1ccc(O)cc1` (stereo not given) [OXEDRINE] are -0.12%, 5.72% and 1.4%.
For `Br.COc1ccc2c(c1)[C@]13CCCC[C@@H]1[C@H](C2)N(C)CC3.O` [DEXTROMETHORPHAN HYDROBROMIDE] the same measures were 8.1%, 2.88% and -7.7%.
For `Nc1nc(F)nc2c1ncn2[C@@H]1O[C@H](CO)[C@@H](O)[C@@H]1O` [FLUDARABINE] the same measures were 6.42%, 0.49% and -5.72%.
As to `C[C@]12CC[C@H]3[C@@H](CCC4=CC(=O)CC[C@@]43C)[C@@H]1CC[C@@H]2O` [TESTOSTERONE], the Inhibition in assay [1] is reported as 3.5%; in assay [3], 1.59%.
With `C[C@]12Cc3c[nH]nc3C[C@@H]1CC[C@@H]1[C@@H]2CC[C@@]2(C)[C@H]1CC[C@]2(C)O` [STANOZOLOL], the Inhibition in assay [1] is 7.49%; in assay [2] it was 8.82%; in assay [3], -7.23%.
Consider `Cl.O=C1CC2(CCCC2)CC(=O)N1CCCCN1CCN(c2ncccn2)CC1` [BUSPIRONE HYDROCHLORIDE], for which the Inhibition in assay [1] was 10.99%; in assay [2], 5.32%; in assay [3], -4.43%.
For `CN(C)CCc1c[nH]c2ccc(Cn3cncn3)cc12.O=C(O)c1ccccc1` [RIZATRIPTAN BENZOATE], the values for the Inhibition in assay [1], in assay [2] and in assay [3] were 7.74%, 5.06% and -5.39%, respectively.
For `C[N+]1(C)CCN(c2ccccc2)CC1.[I-]` [DIMETHYLPHENYLPIPERAZINIUM IODIDE] the same measures were 19.04%, 2.58% and -7.47%.
On to `CN1CCC[C@H]1c1cccnc1` [NICOTINE], for which the Inhibition in assay [1] was -4.81%; in assay [2] it was 1.61%; in assay [3], -2.7%.
For `CC[C@]1(O)CC[C@H]2[C@@H]3CCC4=CCCC[C@@H]4[C@H]3CC[C@@]21C` [ETHYLESTRENOL] the same measures were 4.45%, 4.07% and -2.32%.
For `CN1CCN(C2=Nc3cc(Cl)ccc3Nc3ccccc32)CC1` [CLOZAPINE] the same measures were 8.37%, 0.59% and -5.79%.
On to `CCCC(C)(COC(N)=O)COC(=O)NC(C)C` (stereo not given) [CARISOPRODOL], for which the Inhibition in assay [1] worked out at 4.45%; in assay [2], 4.69%; in assay [3], 4.79%.
The corresponding values for `NS(=O)(=O)c1cc(C2(O)NC(=O)c3ccccc32)ccc1Cl` (stereo not given) [CHLORTHALIDONE] are 4.57%, 3.92% and -1.27%.
For `CCN(C(C)=O)c1cccc(-c2ccnc3c(C#N)cnn23)c1` [ZALEPLON] the same measures were 6.53%, -0.36% and -1.32%.
The corresponding values for `Cl.O.Oc1ccc2c3c1O[C@H]1c4[nH]c5ccccc5c4C[C@@]4(O)C(C2)N(CC2CC2)CC[C@]314` are -0.12%, 6.31% and -5.72%.
Turning to `CCN(CC)CCOC(=O)C(O)(c1ccccc1)c1ccccc1.Cl`, the Inhibition is 9.09% in assay [1], 3.32% in assay [2] and -7.17% in assay [3].
For `c1ccc2c3c([nH]c2c1)CNCC3` [TRYPTOLINE] the same measures were 13.54%, 3.92% and -5.61%.
The corresponding values for `CN1CCN2c3ncccc3Cc3ccccc3C2C1` (stereo not given) [MIRTAZAPINE] are 5.61%, 4.27% and 3.57%.
The corresponding values for `CC(C)[C@]12O[C@H]1[C@@H]1O[C@]13[C@]1(O[C@H]1C[C@H]1C4=C(CC[C@@]13C)C(=O)OC4)[C@@H]2O` [TRIPTOLIDE] are 7.24%, 1.65% and -8.43%.
For `C=C1C[C@@H]2[C@H](CC[C@]3(C)C(=O)CC[C@@H]23)[C@@]2(C)C=CC(=O)C=C12` [EXEMESTANE], the values for the Inhibition in assay [1], in assay [2] and in assay [3] were 6.02%, 5.81% and -8.06%, respectively.
For `Br.Br.CN1CC[C@]2(c3cccc(O)c3)Cc3nc4ccccc4cc3C[C@H]2C1.O` the same measures were 12.17%, 0.66% and 2.37%.
The corresponding values for `CN(C)CCC=C1c2ccccc2CCc2ccccc21.Cl` [AMITRIPTYLINE HYDROCHLORIDE] are 11.13%, 3.15% and -4.46%.
Take `Cl.NCC(O)c1ccc(O)c(O)c1` (stereo not given): the results for the Inhibition in assay [1], in assay [2] and in assay [3] were 15.27%, 4.08% and -2.98%, respectively.
For `CN(C)CCOc1ccc(/C(=C(/CCCl)c2ccccc2)c2ccccc2)cc1.O=C(O)CC(O)(CC(=O)O)C(=O)O` [TOREMIFENE CITRATE] the same measures were 8.47%, 1.73% and -7.47%.
With `CN1CC[C@@]23CCCC[C@@H]2[C@@H]1Cc1ccc(O)cc13.O=C(O)C(O)C(O)C(=O)O`, the Inhibition in assay [1] was 17.43%; in assay [2], 2.27%; in assay [3], -5.99%.
The corresponding values for `CN(C)C(=O)C(CCN1CCC(O)(c2ccc(Cl)cc2)CC1)(c1ccccc1)c1ccccc1.Cl` [LOPERAMIDE HYDROCHLORIDE] are 11.49%, 2.32% and -15.04%.
The corresponding values for `Cc1nnc2n1-c1ccc(Cl)cc1C(c1ccccc1)=NC2` [ALPRAZOLAM] are 8.67%, 1.98% and -4.87%.
Turning to `C=C(C)[C@@H]1[C@H]2OC(=O)[C@@H]1[C@]1(O)C[C@H]3O[C@]34C(=O)O[C@H]2[C@]14C.CC(C)(O)[C@@H]1[C@H]2OC(=O)[C@@H]1[C@]1(O)C[C@H]3O[C@]34C(=O)O[C@H]2[C@]14C`, the Inhibition in assay [1] is 10.94%; in assay [2], 2.79%; in assay [3], -5.47%.
As to `COc1cc2c(cc1OC)[C@@]13CCN4CC5=CCO[C@H]6CC(=O)N2[C@H]1[C@H]6[C@H]5C[C@H]43` [BRUCINE], the Inhibition in assay [1] is 6.18%; in assay [2], 2.36%; in assay [3], -1.81%.
The corresponding values for `CNS(=O)(=O)Cc1ccc2[nH]cc(CCN(C)C)c2c1.O=C(O)CCC(=O)O` [SUMATRIPTAN SUCCINATE] are 9.24%, 4.97% and -9.65%.
Take `NC1=NC(=O)C(c2ccccc2)O1` (stereo not given) [PEMOLINE]: the figures for the Inhibition in assay [1], in assay [2] and in assay [3] were 13.09%, 1.75% and -5.45%, respectively.
As for `CCCCCNC(=N)N/N=C/c1c[nH]c2ccc(OC)cc12.O=C(O)/C=C\C(=O)O` [TEGASEROD MALEATE], the figures for the Inhibition in assay [1], in assay [2] and in assay [3] were 6.68%, 0.86% and -67.8%, respectively.
Consider `CN/C(=N\CCSCc1nc[nH]c1C)NC#N` [CIMETIDINE], for which the Inhibition amounted to 3.14% in assay [1], 3.16% in assay [2] and 2.1% in assay [3].
Turning to `CS(=O)(=O)Nc1ccc(Cc2noc(-c3ccc4[nH]cc(CCN)c4c3)n2)cc1.O.O`, the Inhibition in assay [1] is 11.61%; in assay [2], 2.75%; in assay [3], -39.59%.
